Compound activity as filed in PubChem.
mut p53 react = mutant p53 pathway re-activators, primary screen, cell-based, SW480, luciferase, single point, HTS; SW480 PUMA-promoter luciferase, p53 mutant reactivation; activation, % at 9.98 µM; 1.5% of 28,000 active; in the data active = activation above about 52%
ID4 binder = binders of human ID4 protein, primary screen, biochemical, small molecule microarray, single point. DNA-binding protein inhibitor ID-4 (Homo sapiens), P47928. Flag-ID4 binding, fluorescence F/B. calls only. 1.2% of 31,000 active; call rule not given here;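 also: a binder raises fluorescence above local background on the spot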
Target sequence (P47928 whole entry, looked up): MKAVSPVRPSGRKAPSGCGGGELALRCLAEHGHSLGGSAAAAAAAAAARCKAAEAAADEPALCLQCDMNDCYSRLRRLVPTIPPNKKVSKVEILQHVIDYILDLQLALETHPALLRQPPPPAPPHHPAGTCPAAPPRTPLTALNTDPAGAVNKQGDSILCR
* hit, by the source's call; i = inactive; ? = inconclusive; . = no result given; + = active, no number. Rows were chosen to be rich in hits. Some 2.1% of all compounds tested hit in one or more screens of this group.

SMILES	mut p53 react	ID4 binder
C[C@@H]1CN([C@H](C)CO)C(=O)c2cc(C#CCN(C)C)cnc2O[C@H]1CN(C)C(=O)c1cccnc1	-2	+
CC(=O)NCCc1nc2cc(NC(=O)Nc3ccccc3)ccc2n1C	3	i
C[C@H]1CN([C@@H](C)CO)C(=O)c2cc(NS(C)(=O)=O)ccc2O[C@@H]1CN(C)C(=O)Nc1ccc(F)cc1	5	i
C[C@@H]1CCCCO[C@H](CN(C)C(=O)CCCN(C)C)[C@@H](C)CN([C@H](C)CO)C(=O)c2cc(NC(=O)Cc3ccccc3)ccc2O1	4	i
COC(=O)CNC(=O)c1cn(-c2ccccc2)nc1-c1ccc(OC)cc1	-8	i
CC(C)(C)c1ccc(OCCn2c(CO)nc3ccccc32)cc1	-4	i
Nc1nnc(SCC(=O)Nc2ccccc2Br)s1	13	i
OCc1nc2ccccc2n1CCCOc1ccc(Br)cc1	56*	i
Cc1cccc(OCC(=O)Nc2cccc(-c3nc4ccccc4s3)c2)c1C	95*	i
COc1cccc(CNc2nc3nc(C)c(Cc4ccccc4)c(=O)n3[nH]2)c1	4	+
Cc1ccc(NC(=O)C(C)Oc2ccc(Cl)cc2Cl)c([N+](=O)[O-])c1 (stereo unspecified)	77*	i
COc1cccc(OCC(=O)Nc2ccc(-c3nc4ccccc4[nH]3)cc2)c1	5	+
Cc1ccc2oc(-c3cccc(NC(=O)COc4cccc(C)c4C)c3)nc2c1	34	i
COc1ccc(CN(C)C[C@@H]2Oc3ccc(NC(=O)Nc4ccc(OC)cc4)cc3CC(=O)N([C@@H](C)CO)C[C@H]2C)cc1	-13	i
C[C@@H]1CN([C@@H](C)CO)C(=O)c2cc(NS(C)(=O)=O)ccc2O[C@H]1CN(C)C(=O)Nc1ccccc1	11	i
Cc1ccc(C(=O)NCCNc2ccccc2[N+](=O)[O-])cc1	-8	i
C[C@@H]1CN([C@H](C)CO)C(=O)Cc2cc(NC(=O)NC3CCCCC3)ccc2O[C@H]1CN(C)Cc1ccccc1	-8	i
Clc1ccc2ncnc(NCc3ccc4c(c3)OCO4)c2c1	-53	.
C[C@H]1CCCCO[C@@H](CN(C)Cc2ccncc2)[C@@H](C)CN([C@@H](C)CO)C(=O)c2cc(NC(=O)Nc3cccc4ccccc34)ccc2O1	-12	i
CCOc1ccc(NC(=O)C(C)O)c([N+](=O)[O-])c1 (stereo unspecified)	?	i
CNC[C@H]1OCCCC[C@@H](C)Oc2ccc(NC(=O)Nc3ccc4c(c3)OCO4)cc2C(=O)N([C@@H](C)CO)C[C@H]1C	-6	+
COc1ccc(S(=O)(=O)N(C)C[C@@H]2Oc3c(NS(=O)(=O)c4ccccc4)cccc3C(=O)N([C@H](C)CO)C[C@@H]2C)cc1	-6	i
Cc1ccc(NC(=O)CSc2nnnn2-c2ccc(Cl)c(C(=O)O)c2)cc1C	8	+
COc1ccc(-c2cc(C)nc(SCC(=O)Nc3cccc(Cl)c3Cl)n2)cc1	13	+
O=C(COc1cc(Cl)c(Cl)cc1Cl)NCc1ccco1	56*	i
SMILES	mut p53 react	ID4 binder
COc1ccc(-c2oc3cc(O[C@@H]4O[C@@H](C)[C@H](O)[C@@H](O)[C@H]4O)cc(O)c3c(=O)c2O[C@@H]2O[C@H](CO)[C@@H](O)[C@H](O)[C@H]2O)cc1	2	.
C[C@@H]1CN([C@H](C)CO)S(=O)(=O)c2ccc(C3=CCCC3)cc2O[C@@H]1CN(C)S(C)(=O)=O	1	.
Cc1noc(C)c1NC(=O)N(C)C[C@@H]1Oc2ccc(N(C)C)cc2CC(=O)N([C@H](C)CO)C[C@@H]1C	12	i
C[C@H](CO)N1C[C@H](C)[C@H](CN(C)Cc2ccccc2)OCCCC[C@H](C)Oc2ccc(NS(=O)(=O)c3cccs3)cc2C1=O	-2	i
COc1ccc(NC(=O)Nc2cccc3c2O[C@@H](CN(C)S(=O)(=O)c2ccc(Cl)cc2)[C@@H](C)CN([C@@H](C)CO)C3=O)cc1	6	i
O=C(CNC(=O)c1cn(-c2ccccc2)nc1-c1ccccc1)c1ccccc1	121*	i
CCOc1ccccc1-c1nc(SCC(=O)N2c3ccccc3Sc3ccccc32)n[nH]1	-26	i
COc1ccc(-c2nc3ccccc3o2)cc1NC(=O)COc1ccc(C(C)C)cc1	42	i
Cc1cc(=O)[nH]c(SCCOc2ccc(Br)cc2Cl)n1	80*	i
